# Data reported in PMC4336329 (PLoS ONE, 2015).
# Out of some 310,000 compounds screened, about 14,000 (4.5%) showed an effect of 50% or more. Effects have a minus sign here. This is one part of a sample in which strong results are shown more often than they occur.
# Target: human ether-à-go-go-related gene (hERG) potassium channel (human, UniProt Q12809)
# Test: primary screen, population patch clamp on CHO cells stably expressing hERG; higher = less effect of the substance
# 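Also: peak tail current of the secondary pulse compared with the same well before compound.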
# Chain of human ether-à-go-go-related gene (hERG) potassium channel (Q12809 whole entry, looked up): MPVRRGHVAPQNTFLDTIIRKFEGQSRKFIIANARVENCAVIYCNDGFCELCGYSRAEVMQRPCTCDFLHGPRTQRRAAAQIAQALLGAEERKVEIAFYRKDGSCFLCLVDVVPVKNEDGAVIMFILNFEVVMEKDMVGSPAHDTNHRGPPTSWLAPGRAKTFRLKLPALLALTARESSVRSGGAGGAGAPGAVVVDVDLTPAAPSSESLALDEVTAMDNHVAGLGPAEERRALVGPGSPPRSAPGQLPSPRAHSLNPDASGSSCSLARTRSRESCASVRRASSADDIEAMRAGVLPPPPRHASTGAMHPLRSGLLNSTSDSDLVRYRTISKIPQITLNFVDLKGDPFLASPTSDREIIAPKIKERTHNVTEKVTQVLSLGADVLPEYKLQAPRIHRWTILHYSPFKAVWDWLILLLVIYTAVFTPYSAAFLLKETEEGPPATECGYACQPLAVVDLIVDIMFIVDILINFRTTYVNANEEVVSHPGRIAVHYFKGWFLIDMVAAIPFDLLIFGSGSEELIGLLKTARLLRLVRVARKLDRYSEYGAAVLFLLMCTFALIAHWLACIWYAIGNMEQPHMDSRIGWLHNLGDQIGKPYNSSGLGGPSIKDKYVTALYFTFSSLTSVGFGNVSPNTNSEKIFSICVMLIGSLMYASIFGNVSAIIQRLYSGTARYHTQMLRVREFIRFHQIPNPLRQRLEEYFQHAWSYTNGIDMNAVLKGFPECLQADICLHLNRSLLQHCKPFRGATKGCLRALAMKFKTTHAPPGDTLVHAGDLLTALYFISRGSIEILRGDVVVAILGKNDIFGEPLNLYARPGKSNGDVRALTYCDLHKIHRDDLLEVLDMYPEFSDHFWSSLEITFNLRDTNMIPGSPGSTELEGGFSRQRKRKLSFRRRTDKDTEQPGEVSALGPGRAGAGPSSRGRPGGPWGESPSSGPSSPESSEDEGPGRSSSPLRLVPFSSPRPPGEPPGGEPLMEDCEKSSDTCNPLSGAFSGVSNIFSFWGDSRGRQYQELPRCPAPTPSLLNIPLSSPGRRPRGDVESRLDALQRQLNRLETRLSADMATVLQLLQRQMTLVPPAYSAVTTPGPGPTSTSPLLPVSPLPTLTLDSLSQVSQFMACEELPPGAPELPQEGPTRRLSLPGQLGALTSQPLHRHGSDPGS
row,SMILES,"hERG current change (%, negative = inhibition) at 10uM [%]"
1,CC1(C)Cc2cccc(OCC(=O)N3CCN(S(=O)(=O)c4ccc(F)cc4)CC3)c2O1,-21.6
2,Cc1ccc(SCc2cn3c(C)cc(C)nc3n2)cc1,-67.1
3,COc1ccccc1N1CCN(Cc2ccccc2F)CC1,-17.6
4,COCCCNC(=O)Cn1nnc(-c2ccc(NC(=O)c3ccccc3F)cc2)n1,-2.44
5,Cc1cc(C)n(-c2nc(NCCCN(C)C)c3c4c(sc3n2)CCCC4)n1,-65.2
6,COc1ccc(C(=O)c2coc3ccc(O)c(CN4CCOCC4)c23)cc1,-51.2
7,CCc1cc2c(CN3CCN(CC)CC3)cc(=O)oc2cc1O,-8.81
8,COc1ccc(N(CC(=O)NC(C)c2ccccc2)S(=O)(=O)c2ccc(C)cc2)cc1 (centres unmarked),-22.1
9,CCCN(CCC)CCCNc1ccc2nnc(-c3ccc(F)cc3)n2n1,-55.9
10,COc1ccc(CCNc2cc(N3CCN(C(=O)c4ccc(C)cc4)CC3)ccc2[N+](=O)[O-])cc1OC,8.2
11,CC(C)N(Cc1nnc(-c2ccc(Cl)cc2)o1)C(=O)c1cc2ccccc2o1,-40.1
12,CC(C)c1ccc2oc(=O)cc(CN3CCN(c4ccccc4)CC3)c2c1,-10.4
13,CCCOc1ccccc1C1NC(=O)NC(C)=C1C(=O)OCc1ccccc1 (centres unmarked),6.23
14,CCc1ccc(NC(=O)COC(=O)CCc2nc3cc(S(=O)(=O)N(CC)CC)ccc3n2C)cc1,-60
15,CC(C)C[C@H](NC(=O)c1[nH]cnc1C(=O)N[C@@H](C)c1ccccc1)C(=O)OC(C)(C)C,12.5
16,O=C1C2(CCC13COC(c1ccc(O)cc1)OC3)COC(c1ccc(O)cc1)OC2 (centres unmarked),-2.43
17,O=C(CN1C(=O)CSc2ccc(S(=O)(=O)N3CCOCC3)cc21)NCCCN1CCc2ccccc2C1,-66.3
18,COc1ccc(C2C(C(=O)c3cccs3)=C(O)C(=O)N2c2nnc(C)s2)cc1OC (centres unmarked),1.32
19,COc1ccc(C(=O)COC(=O)CCCC(=O)NC2CCCCC2)cc1,2.77
20,Cc1ccc(N2CCN(CC(O)COc3ccccc3)CC2)cc1 (centres unmarked),-50.9
21,CCN(C(=O)COC(=O)c1ccc2ccccc2c1)c1c(N)n(Cc2ccccc2)c(=O)[nH]c1=O,14.1
22,CC(=O)c1cccc(NC(=O)c2ccc3c(c2)C(=O)N(Cc2cccnc2)C3=O)c1,-9.85

row,SMILES,"hERG current change (%, negative = inhibition) at 10uM [%]"
1,Cc1ccc(NC(=O)CSc2nnc(-c3ccncc3)s2)cc1,5.52
2,COc1ccc(-c2nnc(SCC#CCO)o2)cc1OC,4.93
3,O=C(NC(=S)Nc1ccc(-c2nc3ncccc3o2)cc1)c1ccccc1F,14.5
4,CN1CCN(Cc2ccc(Sc3ccc(Cl)cc3)c([N+](=O)[O-])c2)CC1,-80.4
5,O=C(c1ccccc1)c1n[nH]c(-c2ccccc2)cc1=O,30.9
6,Cc1cc(-c2csc(N)n2)c(C)n1CCc1ccccc1.Cl,-12.4
7,O=C(c1cccs1)N1CCN(C2CCN(Cc3ccccc3)CC2)CC1,-64.3
8,COc1ccc(S(=O)(=O)N2CCN(Cc3ccc4c(c3)OCO4)CC2)cc1F,-30.5
9,Cc1cc(CN(C)C(=O)c2ccc3nc(Cc4ccccc4F)oc3c2)on1,-5.71
10,COc1ccccc1C(=O)NCCNc1nc2cc(C)cc(C)c2cc1C#N,13.3
11,O=C(Nc1ccc(F)cc1)c1ccc(Br)c(S(=O)(=O)N2CCOCC2)c1,-58.8
12,COc1ccccc1NC(=S)NC(=O)C(C)(C)C,-9.31
13,CSc1nnc(CNS(=O)(=O)c2ccc(F)cc2)n1C,19.7
14,CC(=O)N1c2c(cc(Br)cc2S(=O)(=O)NCc2ccccc2)CC1C (centres unmarked),-35.5
15,CCn1c(CNc2ccc(F)cc2)nnc1SCC(=O)OC1CCCCC1,-51.7
16,CCN(C(=O)CSc1nc(N)cc(=O)[nH]1)c1c(N)n(Cc2ccccc2)c(=O)[nH]c1=O,2.41
17,CN1CCc2c(sc(NC(=O)C3CCCN3S(=O)(=O)c3ccc(Cl)s3)c2C(N)=O)C1.Cl (centres unmarked),-63.6
18,COc1cc(CN2CCN(C(=O)CC(C)C)CC2)cc(OC)c1O.O=C(O)C(=O)O,-0.00662
19,Cc1cccc(N2CCN(C(=O)COc3cccc4c3OC(C)(C)C4)CC2)c1C,-2.16
20,CC(C)=CCCC1=CCC2C(=O)NNC(=O)C2C1 (centres unmarked),9.53
21,Cc1cccc(OCC(=O)N/N=C2/SCC(=O)N2Cc2ccco2)c1,-25.4
22,Cc1nnc(SCC(=O)Nc2cc(S(C)(=O)=O)ccc2Cl)n1Cc1ccccc1,6.22

row,SMILES,"hERG current change (%, negative = inhibition) at 10uM [%]"
1,CC(=O)Nc1c([N+](=O)[O-])cc(C)c(Cl)c1[N+](=O)[O-],6.22
2,O=C(CN1C(=O)NC2(CCCC2)C1=O)N1CCN(S(=O)(=O)c2ccccc2F)CC1,22.3
3,O=C(Nc1ccnn1C1CCN(CCCc2ccccc2)CC1)c1ccccc1Cl,-82.2
4,COc1ccccc1NC(=O)CSc1nnc(Cn2c(=O)sc3ccccc32)n1C,-44
5,FC(F)Oc1ccc(NC(=S)Nc2ccc3cn[nH]c3c2)cc1,-79.5
6,Cc1c(Cl)cccc1NC(=S)NC1CCCC1,-5.1
7,Cc1ccccc1C(=O)OC1OC(=O)C(Cl)=C1Nc1ccc(C(=O)O)cc1 (centres unmarked),24.4
8,CNP(=O)(Oc1ccccc1)OC12CC3CC(CC(C3)C1)C2 (centres unmarked),-2.75
9,COc1ccc(N2CC(C(=O)N3CCN(C(=O)c4ccco4)CC3)CC2=O)cc1 (centres unmarked),-53.3
10,COc1cccc(-c2nc(CS(=O)(=O)CC(=O)NCCc3ccc(OC)cc3OC)c(C)o2)c1,-13
11,Cc1cc(C(=O)NCCCN2CCOCC2)n(-c2ccccc2)n1,19.3
12,O=C(Nc1cccc([N+](=O)[O-])c1)c1ccc2c(c1)OCCO2,11.9
13,CCOC(=O)C1SC2(C(F)(F)C(F)F)CC1(O)c1c(c(OC)c3occc3c1OC)O2 (centres unmarked),-3.47
14,CCCc1cc(NCCCO)n2c(nc3ccccc32)c1C#N,-16.6
15,O=C(Nc1ccc(F)cc1)c1ccccc1S(=O)(=O)c1ccccc1[N+](=O)[O-],-17.5
16,Cc1c(C(=O)OCC(=O)N(C)CC(=O)Nc2ccc(F)cc2)oc2ccccc12,14.3
17,CCOc1cc(/C=C2/C(=O)ON=C2C)ccc1OCc1ccccc1F,10.6
18,Cc1c(C)n2c(SCC(=O)N3CCC(C)CC3)nnc2[nH]c1=O,15.3
19,CCOC(=O)N1CCN(C(=O)COc2cccc3c2CCN(Cc2cccc(C)c2)C3=O)CC1,-53.6
20,CN1CCN(NS(=O)(=O)c2ccc(Cl)cc2)CC1,19.4
21,Cc1cccc(Nc2ncnc3nc[nH]c23)c1C,-12.5
22,CC(C)(C)OC(=O)CNC(=O)c1nc[nH]c1C(=O)NCC(=O)OC(C)(C)C,3.98

row,SMILES,"hERG current change (%, negative = inhibition) at 10uM [%]"
1,CC(OC(=O)c1ccc(Cl)c([N+](=O)[O-])c1)C(=O)N1CCN(Cc2ccccc2)CC1 (centres unmarked),-71.1
2,COc1ccc(C)cc1NCc1cccc(OC)c1OC,1.13
3,COc1cc2c(cc1OC)CN(C(C)C(=O)N1CCc3ccccc31)CC2 (centres unmarked),-14
4,COc1ccc(/C=C/CN2CCC(CO)(Cc3ccccc3Cl)CC2)cc1,-79.6
5,Cc1ccc(-c2cc(-c3ccccc3)no2)c(O)c1,17.4
6,Cc1ccc(S(=O)(=O)N2CCN(C(=O)CN3C(=O)c4ccccc4C3=O)CC2)c(C)c1,9.02
7,Cc1ccc(CS(=O)Cc2ccc(C(=O)NCCc3ccccc3)o2)cc1 (centres unmarked),-7.62
8,O=C(NCC(=O)N(c1cccc(F)c1)C(C(=O)NCC1CCCO1)c1ccccc1)c1ccco1 (centres unmarked),6.26
9,CCCC(=O)c1ccc(N2CCN(C(=O)c3ccccc3Br)CC2)c(F)c1,-23.7
10,CCc1c(C)nc(SCC(=O)Nc2cccc(Br)c2)[nH]c1=O,16.3
11,CCN(CC(=O)NCc1cccs1)S(=O)(=O)c1cccc(C(C)=O)c1,0.039
12,O=C1CCc2cc(S(=O)(=O)NCCCC(=O)N3CCN(Cc4ccc5c(c4)OCO5)CC3)ccc2N1,-0.149
13,COc1ccc2oc(=O)c(/C(C)=N/Nc3ccccc3)cc2c1,-2.36
14,COc1ccccc1-n1nnnc1SCC(=O)NCC1(N2CCOCC2)CCCCC1,-39.8
15,O=C(Nc1ccccc1Cl)N1CCN(c2ccc3nnc(-c4ccc(F)cc4)n3n2)CC1,-42.1
16,COc1ccc(C(CNCC(O)COc2c(C)ccc(C)c2C)N(C)C)cc1 (centres unmarked),-44.1
17,C/C(=N\NC(=O)COc1ccc(C)cc1C(C)C)c1ccc(-n2ccnc2)cc1,-33.4
18,CCN(CC)c1ccc(/C=N/O)cc1,18.3
19,Clc1ccc(N2CCN(/N=C/c3cccnc3)CC2)cc1,-1.21
20,Cc1ccc(NC(=O)CN(C)C(=O)C(C)OC(=O)CNC(=O)c2ccc(Cl)c([N+](=O)[O-])c2)cc1 (centres unmarked),-43
